Reference: PubChem BioAssay AID614 (Sanford-Burnham Center for Chemical Genomics, 2007)
In all, about 21,000 compounds went through this assay and fewer than 10 were called active.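 The calls were made as follows: active = inhibition above 50% at the 20 µM single-dose screen; inactive = the rest.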 These entries were drawn from the full list.

biological target: Alkaline phosphatase, tissue-nonspecific isozyme (Homo sapiens) (UniProt P05186); test: human TNAP enzyme inhibitors, primary screen, biochemical, colorimetric, phosphate release readout (AID 614); settings: purified TNAP, pNPP, malachite green phosphate absorbance; at 20 µM; active compounds read high
Sequence (P05186 whole entry, looked up): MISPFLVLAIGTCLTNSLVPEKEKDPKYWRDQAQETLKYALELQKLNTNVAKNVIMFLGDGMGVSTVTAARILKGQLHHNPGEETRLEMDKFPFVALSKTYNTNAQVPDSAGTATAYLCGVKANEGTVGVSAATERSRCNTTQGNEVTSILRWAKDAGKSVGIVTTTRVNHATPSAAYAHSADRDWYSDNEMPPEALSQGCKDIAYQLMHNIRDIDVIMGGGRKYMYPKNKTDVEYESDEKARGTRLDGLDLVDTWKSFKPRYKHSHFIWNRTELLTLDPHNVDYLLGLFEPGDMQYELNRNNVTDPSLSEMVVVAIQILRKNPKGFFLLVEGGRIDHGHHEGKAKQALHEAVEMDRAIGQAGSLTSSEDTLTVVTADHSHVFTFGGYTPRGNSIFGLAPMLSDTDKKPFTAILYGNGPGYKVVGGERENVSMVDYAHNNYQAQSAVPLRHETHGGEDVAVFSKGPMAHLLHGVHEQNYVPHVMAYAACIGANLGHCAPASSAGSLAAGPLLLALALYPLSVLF

inhibition, inactive:
CN(C)CCCNc1c2c(c(C#N)c3nc4ccccc4n13)CCC2 0%
Cc1c(C(=O)OCc2cc(=O)n3cc(Br)ccc3n2)oc2ccccc12 -2.2%
Cc1ccc(Oc2ccc(N)cc2)cc1 15%
Cc1cc(N2CCCC2)n2nc(C)c(-c3ccccc3)c2n1 8.2%
CC(C)C1Cc2c(sc3c2c(=O)n(-c2ccccc2)c2nncn32)CO1 (stereo unspecified) 10.1%
COC(=O)c1cc(OC)c(OC)cc1NC(=O)C1CCCO1 (stereo unspecified) 6%
CC(=O)N1CCN(C(=O)Nc2cccc(C(F)(F)F)c2)CC1 -0.7%
CCCC(=O)Nc1ccc2c(c1)nc1n2CCSC1 3.5%
O=C(CSc1nnc(-c2ccoc2)o1)N1CCOCC1 -1.3%
c1cnc(NC2C3CC4CC(C3)CC2C4)nc1 (stereo unspecified) 3.8%
N#CC(C(N)=O)=C1CCC2(CC1)OCCCCO2 13.2%
Cc1ccc(S(=O)(=O)N2CCC(N3CCCCCC3)CC2)cc1 7%
COc1ccc(-c2nnc(SCC(=O)c3ccco3)n2-c2ccccc2)cc1 2.3%
O=C(c1cccc(S(=O)(=O)N2CCOCC2)c1)N1CCOCC1 6.8%
CCc1ccc(N2CC(C(=O)NC3=NCCS3)CC2=O)cc1 (stereo unspecified) -4.1%
COC(=O)[C@H](Cc1ccccc1)NC(=O)N1CC(C)OC(C)C1 (stereo partly specified) 6.7%
CC(C)OCCCNc1nc2c(c(=O)n(Cc3ccccc3F)c(=O)n2C)n1C 11.4%
N#Cc1c2c(c(-c3ccccc3)[nH]c1=O)CCCC2 9.6%
Cc1ccc(C(C(=O)NC2CCCC2)N(Cc2ccco2)C(=O)CCC(=O)Nc2ccccn2)cc1 (stereo unspecified) 7.3%
COc1c(O)cccc1-c1nnn(CCC(=O)OCC(=O)c2ccccc2)n1 2.2%
O=C(O)c1cscn1 4.2%
O=C(CSc1nnc(-c2ccccn2)n1-c1ccccc1)Nc1ccc2c(c1)OCO2 3.6%
COc1ccc(C(=O)Nc2ccc(S(=O)(=O)Nc3onc(C)c3C)cc2)cc1OC 0.4%
CCOC(=O)C1=C(C)NC(=O)N(C(C)=O)C1c1ccc(Cl)cc1 (stereo unspecified) 10%
O=C(NCCSc1ccccc1)c1ccco1 13.2%
CCc1nc2ccccc2n(CCOCCOCCn2c(=O)c(CC)nc3ccccc32)c1=O 8.8%
COc1cccc(N(CC(=O)Nc2cccc(N(C)S(C)(=O)=O)c2)S(C)(=O)=O)c1 0%
CS(=O)(=O)N1CCN(C(=O)c2cc3ccccc3oc2=O)CC1 11.1%
COc1ccc(CNC(=O)c2c(C)cc(=O)oc2C)cc1OC 11.6%
COc1ccc(-n2c(SCC(=O)OC(C)C)nnc2-c2ccccn2)cc1 7.8%
CCN(CC)S(=O)(=O)c1cccc(C(=O)Nc2ccccc2)c1 3.8%
Cc1cc(C)nc(SCc2nnc(SCC(=O)OC3CCCCC3)o2)n1 2.9%
CNC(=O)c1nnn(-c2ccccc2)c1C(=O)NC 6.4%
COC(=O)c1ccc(NC(=O)CSc2nnc(CNc3ccc(OC)cc3)n2C)cc1 -7.8%
CCc1nc2oc3ccccc3c(=O)c2c(=O)n1Cc1ccc(OC)cc1 6.6%
CCOC(=O)c1cc2cc(C)ccc2[nH]1 -8.6%
